Source: PubChem
An excerpt weighted towards active compounds, which were near 6.5% of everything screened.
HepG2 viability = qHTS for Inhibitors of TGF-b: Cytotox Counterscreen. Potency, µM (titrated, usually from 46.1 µM), usual class: cytotoxic. HepG2 CAGA-GFP viability, ATP luminescence, 18 h. actives 0.76% (n = 410,000)
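HepG2 CAGA-GFP cells (1000/well, DMEM with 1% FBS) received compound, then TGF-beta at 500 pg/mL final, and were incubated 18 hours at 37 degrees C. Viability was read by CellTiter-Glo luminescence. Media-only wells were set as complete cell-killing and DMSO as no toxicity.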
HT1080NT lethal = qHTS for induction of synthetic lethality in tumor cells producing 2HG: qHTS for the HT-1080-NT fibrosarcoma cell line; Potency, µM (titrated, usually from 46.1 µM), most hits filed as cytotoxic; HT-1080-NT fibrosarcoma viability, CellTiter-Glo ATP luminescence, 48 h; actives 1.6% (n = 360,000);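 also: NT is the 2HG producing partner of a matched IDH1 knockdown line; nearly all actives have a fitted effect of over 55% in size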
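HT-1080-NT; 750 cells/well; 5% FBS RPMI; 48 h compound, 37 degrees C; CellTiter-Glo luminescence; curve fitting and curve-class assignment.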
TGFb SMAD3 inh = qHTS for Inhibitors of TGF-b; HepG2 CAGA-GFP TGF-b/SMAD3 reporter, GFP fluorescence, 18 h; TGF-beta stimulated, 500 pg/mL final; Potency, µM (top dose mostly 46.1 µM), most hits filed as inhibitors; actives 1.2% (n = 410,000); also: nearly all actives have a fitted effect of over 65% in size
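Inhibition was scored as loss of TGF-beta-induced (500 pg/mL final, 18 hours, 37 degrees C) GFP in HEPG2 cells carrying a CAGA-GFP reporter, in DMEM with 1% FBS. Well GFP was summed per cell; Activity was normalised to unstimulated and stimulated DMSO wells, then concentration-response fitting.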
HT1080 IDH1KD tx = qHTS for induction of synthetic lethality in tumor cells producing 2HG: qHTS for the HT-1080-IDH1KD cell line. actives 2% (n = 360,000). AID 686971, 2013. HT-1080 IDH1 knockdown viability, ATP luminescence, 48 h. Potency, µM (titrated, usually from 46.1 µM), usual class: cytotoxic
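IDH1KD HT-1080 cells, 750/well, RPMI + 5% FBS; compound pinned after 2 h settling; 48 h, 37 °C; CellTiter-Glo luminescence; % activity normalised to DMSO and no-cell wells; curves fitted, classed by r2 and efficacy.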
Giardia kill = Small Molecules that selectively kill Giardia lamblia: qHTS; Giardia lamblia trophozoite viability; activity change, % at 7.66 µM, hits read low; actives 0.15% (n = 340,000); AID 540267, 2011; in the data active = activity change below about -80%; inconclusive = between about -30% and that limit;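 also: parasites exposed to compound for two days anaerobically before the ATP read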
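Trophozoites 100 cells/well + cpd; 48 hrs, 37 deg C, anaerobic. ATPLite 1-Step added, 15-30 min RT, luminescence read (ATP-based viability).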
IL1B secr inh = qHTS for Inhibitors of Inflammasome Signaling: IL-1-beta AlphaLISA Primary Screen | actives 4.7% (n = 360,000) | activity change, % at 57.5 µM | THP-1 LPS/ATP IL-1B secretion, AlphaLISA, 16 h; hits give low values; in the data active = activity change below about -50%; inconclusive = mostly about -30% to -49%
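Secreted IL-1B measured by AlphaLISA bead assay after 16 h compound exposure of THP-1 cells; compounds (final up to 57.5 uM) added 1 h before LPS (250 ng/mL) and ATP (1.25 mM) stimulation; lower signal means less secretion.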
A number is an active result. Unless noted, calls follow the shape of the dose curve; as a rule, active = well fitted curve in the direction sought with a large enough effect; inconclusive = small, poorly fitted or top-dose-only effect, or another doubt; inactive = no such curve, though single readings can be large; an effect the other way counts as inactive or inconclusive.

Results for COc1ccc(CCN2CCCn3c2nc2c3c(=O)[nH]c(=O)n2C)cc1OC ?
HepG2 viability: inactive; HT1080NT lethal: inconclusive; TGFb SMAD3 inh: inactive; HT1080 IDH1KD tx: 18.4µM; Giardia kill: inactive; IL1B secr inh: inactive

How did COc1ccccc1NC(=S)N(Cc1ccccc1)Cc1cccs1 do in these assays?
HepG2 viability: inactive; HT1080NT lethal: inactive; TGFb SMAD3 inh: inactive; HT1080 IDH1KD tx: inactive; Giardia kill: inactive; IL1B secr inh: inactive

What do the screens show for `O=C(NC1CCCCC1)N1CCC(n2cnc3ccccc32)CC1`?
HepG2 viability: inactive; HT1080NT lethal: inactive; TGFb SMAD3 inh: inactive; HT1080 IDH1KD tx: inactive; Giardia kill: inactive; IL1B secr inh: inactive

How did Nc1cc(N2CCCC2)c(Cl)cc1[N+](=O)[O-] do in these assays?
HepG2 viability: inactive; HT1080NT lethal: inactive; TGFb SMAD3 inh: inactive; HT1080 IDH1KD tx: inactive; Giardia kill: inactive; IL1B secr inh: inactive

Results for Cc1ccc(C(=O)N(CC(=O)Nc2ccc(Cl)c(Cl)c2)Cc2ccco2)cc1 ?
HepG2 viability: inactive; HT1080NT lethal: inactive; TGFb SMAD3 inh: inconclusive; HT1080 IDH1KD tx: inactive; Giardia kill: inactive; IL1B secr inh: inactive

How did CC(C)(O)CN(C(=O)C(c1ccccc1)c1ccccc1)C1CCCCC1 do in these assays?
HepG2 viability: inactive; HT1080NT lethal: inactive; TGFb SMAD3 inh: inactive; HT1080 IDH1KD tx: inactive; Giardia kill: inactive; IL1B secr inh: -63

How did CCC(=O)Nc1ccc2ccccc2c1 do in these assays?
HepG2 viability: inactive; HT1080NT lethal: inactive; TGFb SMAD3 inh: inactive; HT1080 IDH1KD tx: inactive; Giardia kill: inactive; IL1B secr inh: inactive

Results for CCc1ccn2cc(-c3cc(-c4ccccc4)no3)nc2c1 ?
HepG2 viability: 10µM; HT1080NT lethal: inconclusive; TGFb SMAD3 inh: inconclusive; HT1080 IDH1KD tx: inconclusive; Giardia kill: inconclusive; IL1B secr inh: inactive

Results for O=C1C(=C(c2ccccc2)N2CCOCC2)Cc2ccccc21 ?
HepG2 viability: 8.9µM; HT1080NT lethal: 15µM; TGFb SMAD3 inh: 3.2µM; HT1080 IDH1KD tx: 4.6µM; IL1B secr inh: -104

Results for C=CCn1c(Sc2ncc([N+](=O)[O-])s2)n[nH]c1=O ?
HepG2 viability: inactive; HT1080NT lethal: 5.8µM; TGFb SMAD3 inh: 3.55µM; HT1080 IDH1KD tx: 5.17µM; Giardia kill: inactive; IL1B secr inh: -102.9

What do the screens show for `COCCCNC1=C(Cl)C(=O)c2ccccc2C1=O`?
HepG2 viability: inactive; HT1080NT lethal: inconclusive; TGFb SMAD3 inh: inconclusive; HT1080 IDH1KD tx: inactive; Giardia kill: inactive; IL1B secr inh: inactive

Results for CCOC(=O)N1CCN(c2nnc(-c3ccc(C)cc3)c3ccccc23)CC1 ?
HepG2 viability: inactive; HT1080NT lethal: inactive; TGFb SMAD3 inh: inactive; HT1080 IDH1KD tx: inactive; Giardia kill: inactive; IL1B secr inh: -67

What do the screens show for `Cc1ccc(C(=O)/C=C/c2ccc(Br)cc2)o1`?
HepG2 viability: inactive; HT1080NT lethal: inactive; TGFb SMAD3 inh: inactive; HT1080 IDH1KD tx: inactive; Giardia kill: inactive; IL1B secr inh: -57

Results for NS(=O)(=O)c1ccc(N2N=C(c3ccccc3)CC2c2ccccc2)cc1 (stereo unspecified) ?
HepG2 viability: inactive; HT1080NT lethal: inconclusive; TGFb SMAD3 inh: inconclusive; HT1080 IDH1KD tx: inconclusive; Giardia kill: inconclusive; IL1B secr inh: -52

Results for CC(=O)NCCNc1nc(NCc2cccs2)nc2ccsc12 ?
HepG2 viability: inactive; HT1080NT lethal: inactive; TGFb SMAD3 inh: inactive; HT1080 IDH1KD tx: inactive; IL1B secr inh: inactive

Results for Cc1ccc(C(C)C)c(OCc2ccc(C(=O)N/N=C/c3ccc(O)c(O)c3)cc2)c1 ?
HepG2 viability: inactive; HT1080NT lethal: inactive; TGFb SMAD3 inh: inconclusive; HT1080 IDH1KD tx: inconclusive; Giardia kill: inactive; IL1B secr inh: -100
